Experiments:
Assay type in all cases: functional
[1] = target: Solute carrier family 2, facilitated glucose transporter member 1 (Homo sapiens) (UniProt P11166); assay: ST_JUDE_LEISH: Cytotoxicity at 2uM final concentration against transgenic Leishmania Mexicana promastigotes LmGLUT1 that are glucose transport deficient and complemented with the human glucose transporter GLUT1. Activity is measured by DNA content using SYBR green in vitro
[2] = target: Hexose transporter 1 (Plasmodium falciparum) (UniProt O97467); assay: ST_JUDE_LEISH: Cytotoxicity at 2uM final concentration against transgenic Leishmania Mexicana promastigotes LmPfHT that are glucose transport deficient and complemented with the Plasmodium falciparum hexose transporter. Activity is measured by DNA content using SYBR green in vitro
[3] = target: Glucose transporter (Leishmania mexicana) (UniProt O61059); assay: ST_JUDE_LEISH: Cytotoxicity at 2uM final concentration against transgenic Leishmania Mexicana promastigotes LmGT2 that are glucose transport deficient and complemented with the L. Mexicana glucose transporter 2. Activity is measured by DNA content using SYBR green in vitro

Solute carrier family 2, facilitated glucose transporter member 1 (Homo sapiens), sequence (P11166 whole entry): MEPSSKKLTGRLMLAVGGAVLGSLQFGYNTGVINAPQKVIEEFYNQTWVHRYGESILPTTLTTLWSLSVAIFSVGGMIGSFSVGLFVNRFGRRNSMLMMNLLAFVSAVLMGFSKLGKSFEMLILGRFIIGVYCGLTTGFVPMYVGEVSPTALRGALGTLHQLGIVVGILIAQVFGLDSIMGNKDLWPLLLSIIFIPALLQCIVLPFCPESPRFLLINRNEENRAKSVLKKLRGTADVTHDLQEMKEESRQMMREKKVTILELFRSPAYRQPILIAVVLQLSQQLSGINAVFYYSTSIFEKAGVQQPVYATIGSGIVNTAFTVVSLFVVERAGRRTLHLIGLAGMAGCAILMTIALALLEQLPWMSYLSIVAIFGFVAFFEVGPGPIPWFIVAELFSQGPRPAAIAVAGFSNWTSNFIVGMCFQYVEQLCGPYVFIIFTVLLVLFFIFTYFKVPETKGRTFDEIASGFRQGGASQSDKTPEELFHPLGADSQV

SMILES | inhibition [1] | inhibition [2] | inhibition [3]
CCCCc1ccc2[nH]c(NC(=O)OC)nc2c1 | 10.2% | 7.79% | 9.56%
CCCCCCN1CCC(NCc2ccc(Cl)cc2)CC1 | 7.59% | 7.61% | 4.28%
CN1CCN(c2ccc3[nH]c(-c4ccc(Cc5cc(Cl)ccc5OCc5ccccc5)o4)nc3c2)CC1 | 1% | 2.32% | 2.2%
CCCC1N=C(N)N=C(N)N1c1ccc(CC)cc1 (configuration not stated) | 1.98% | 0.44% | 1.72%
FC(F)(F)c1ccc2[nH]c(-c3cccc(-c4cccc(CNCc5cnn(-c6ccccc6)n5)c4)c3)nc2c1 | 5.47% | 5.16% | 3.27%
O=C(Nc1ccc(OC2CCN(Cc3ccc(F)cc3)C2)c(Cl)c1)c1ccc(F)cc1 (configuration not stated) | -0.04% | -0.69% | -1.62%
CC(C)CC(=O)N1CCNC[C@@H]1C(=O)NCc1ccc(Cl)c(Cl)c1 | 2.93% | 1.04% | 3.02%
COc1ccc(CNc2ccnc3cc(OC)ccc23)cc1 | -1.06% | 12.2% | 3.66%
Cc1cc(-c2cc3nc4c(c(O)n3n2)CCCC4)c(C)o1 | 4.05% | 8.94% | 6.14%
COc1ccc2nc(-c3cccc(C)n3)nc(Nc3ccncc3)c2c1 | 11.6% | 1.8% | 2.21%
CN1CCC(NCc2cccc(-c3ccc(S(=O)(=O)NCCN4CCCC4)c(F)c3)c2)CC1 | -1.49% | -0.62% | -0.34%
CC(=O)Nc1nc(C)c(-c2csc(Nc3ccc(Cl)cc3)n2)s1 | -0.76% | -1.35% | -2.23%
O=C(Nc1ccc(Cl)cc1)c1ccc(CN2CCCN(Cc3cccc(O)c3)CC2)cc1 | 1.65% | 1.35% | 2.47%
Cc1cccc2nc(-c3ccc(-c4cccc(CN5CCC(C(N)=O)CC5)c4)cc3)[nH]c12 | 0.21% | -0.52% | -1.72%

— ChEMBL document CHEMBL3433997, “St. Jude Leishmania screening dataset” (2016)
